This passage reports composite z-score and z-score results from PubChem BioAssay.

Active and inactive are the calls of the source.

The nature of test [1]: small molecules captured by biotinylated probe aFSTL3 – biochemical, small-molecule microarray, fluorescence 635/667, stem cell growth factor project, primary screen (AID 1064).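 Further: measures binding of the biotinylated anti-FSTL3 antibody to printed compounds.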 Particulars: higher = more signal.
The nature of test [2]: binders from COS7 lysate, DM2A8 probe, primary screen, torsin A project, cell lysate, small-molecule microarray, fluorescence 635/667 (AID 1065). The settings on record: higher = more signal, COS7 lysate expressing mutant human TOR1A.
Test [3] can be described thus: small molecules captured by biotinylated probe aFGF2 – biochemical, small-molecule microarray, fluorescence 635/667, stem cell growth factor project, primary screen (AID 1067).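 Further: measures binding of biotinylated aFGF2 protein to printed compounds on slides; z-score merges feature fluorescence and signal-to-noise across triplicate slides.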 Particulars: higher = more signal.
Test [4] in a line: small molecules captured by biotinylated probe aFGF10 – biochemical, small-molecule microarray, fluorescence 635/667, stem cell growth factor project, primary screen (AID 1071).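 Further: score merges 667 nm spot intensity and signal to noise from triplicate slides.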 Particulars: higher = more signal.
Test [5] concerns the target Neurogenic locus notch homolog protein 2 (Homo sapiens) (UniProt Q04721). The test is described as follows: small molecules binding Notch2 protein – biochemical, small-molecule microarray, 635 nm fluorescence, stem cell growth factors, primary screen (AID 1073). Particulars: higher = more signal.
The target of test [6] is Pro-neuregulin-1, membrane-bound isoform (Homo sapiens) (UniProt Q02297). Put plainly: small molecules binding neuregulin-1 protein – biochemical, small-molecule microarray, fluorescence 635/667, psychiatric disease protein project, primary screen (AID 1075).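 Further: score combines 667 nm spot fluorescence with signal to noise.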 The settings on record: NRG1 binding, 635 nm fluorescence, higher = more signal.
Test [7] relates to Neuregulin-1 EGF-like domain. The test is described as follows: small molecules binding NRG1 EGF domain – biochemical, small-molecule microarray, 635 nm fluorescence, primary screen (AID 1081).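 Further: binding of the protein to compounds printed on small-molecule microarray slides.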 Particulars: higher = more signal.
Test [8] in a line: FRG1 expression reporter modulators in myotubes – cell-based, C2C12 myotubes, firefly/Renilla luciferase, luminescence, FRG1 inhibition for FSHD, primary screen (AID 1084). The settings on record: FRG1 promoter luciferase, higher = more signal, called active from +8 up or from −8 down.
The nature of test [9]: small molecules captured by biotinylated probe aFST – biochemical, small-molecule microarray, fluorescence 635/667, stem cell growth factor project, primary screen (AID 1086).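 Further: score merges 667 nm fluorescence with signal-to-noise of each printed compound spot.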 Particulars: higher = more signal.
Test [10] in a line: binders of probe aHhip on microarray, primary screen, stem cell growth factor project, biochemical, small-molecule microarray, fluorescence 635/667 (AID 1087).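 Further: score merges spot fluorescence at 667nm with spot signal to noise ratio.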 Particulars: higher = more signal.
Test [11] concerns PRMT1 (protein arginine N-methyltransferase 1). Put plainly: small molecules binding arginine methyltransferase PRMT1 – biochemical, small-molecule microarray, 635 nm fluorescence, primary screen (AID 1088).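 Further: binding of Prmt1 protein to compounds spotted on small-molecule microarray slides.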 Particulars: higher = more signal.
Test [12] is described as follows: growth effects on S. cerevisiae YJM789 – YJM789 clinical isolate, OD600, 24 h, basal, primary screen (AID 1089).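 Further: growth of clinical yeast isolate S. cerevisiae YJM 789 seeded 1000 cells per well; test concentration not given here.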 Particulars: higher = more signal, called active from +8 up or from −8 down.
Test [13] in a line: S. pombe growth modifiers, basal conditions – strain 972, OD600, 24 h, no modulator, primary screen (AID 1090).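 Further: basal condition with compound alone and no growth modifier present; test concentration not given here.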 The settings on record: S. pombe 972 growth, higher = more signal, called active from +8 up or from −8 down.
The nature of test [14]: budding yeast growth modifiers under rapamycin – strain BY4716, OD600, 96 h, primary screen (AID 1091). Further: test concentration not given here. Particulars: S. cerevisiae BY4716 + rapamycin, higher = more signal, called active from +8 up or from −8 down.
Test [15] concerns the target Torsin-1A-interacting protein 2 (Homo sapiens) (UniProt Q8NFQ8). The test is described as follows: small molecules binding lysate-expressed LULL1 – cell lysate, human LULL1 lysate, 635/667 nm fluorescence, primary screen (AID 1092).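 Further: probe is lysate of COS7 cells overexpressing human LULL1; score merges per-feature 667 nm fluorescence with signal-to-noise.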 Particulars: small-molecule microarray, hLULL1 lysate binding, 635 nm fluorescence; higher = more signal.
The nature of test [16]: optical density change of DRC41 E. coli – strain DRC41, OD650, 24 h, E. coli filamentation project, primary screen (AID 1093).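 Further: MC1000 strain lacking acrAB efflux and sulA so SOS filamentation is blocked; test concentration not given here.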 The settings on record: E. coli DRC41 growth, higher = more signal, called active from +8 up or from −8 down.
The nature of test [17]: probe aLefty2 binding to arrayed compounds – biochemical, biotinylated probe, 635/667 nm fluorescence, primary screen (AID 1094).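 Further: score merges spot fluorescence near 667 nm with spot signal-to-noise ratio.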 Particulars: small-molecule microarray, higher = more signal.
Test [18] relates to Noggin (protein binding on small-molecule microarray). Put plainly: small molecules binding Noggin protein – biochemical, 635/667 nm fluorescence, primary screen (AID 1095).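 Further: score merges 667 nm feature fluorescence with signal to noise over triplicate slides.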 The settings on record: 635 nm fluorescence, higher = more signal.
For test [19], the target named is Neurogenic locus notch homolog protein 3 (Homo sapiens) (UniProt Q9UM47). Put plainly: small molecules binding NOTCH3 protein – biochemical, 635/667 nm fluorescence, primary screen (AID 1096). Particulars: small-molecule microarray, 635 nm fluorescence, higher = more signal.
A short description of test [20]: probe aEGFR binding to arrayed compounds – biochemical, biotinylated probe, 635/667 nm fluorescence, primary screen (AID 1097).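 Further: probe is a biotinylated anti-EGFR antibody binding compounds printed on slides; score combines fluorescence near 667 nm and signal to noise of each spot.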 The settings on record: small-molecule microarray, higher = more signal.

Torsin-1A-interacting protein 2 (Homo sapiens), sequence (Q8NFQ8 whole entry, looked up): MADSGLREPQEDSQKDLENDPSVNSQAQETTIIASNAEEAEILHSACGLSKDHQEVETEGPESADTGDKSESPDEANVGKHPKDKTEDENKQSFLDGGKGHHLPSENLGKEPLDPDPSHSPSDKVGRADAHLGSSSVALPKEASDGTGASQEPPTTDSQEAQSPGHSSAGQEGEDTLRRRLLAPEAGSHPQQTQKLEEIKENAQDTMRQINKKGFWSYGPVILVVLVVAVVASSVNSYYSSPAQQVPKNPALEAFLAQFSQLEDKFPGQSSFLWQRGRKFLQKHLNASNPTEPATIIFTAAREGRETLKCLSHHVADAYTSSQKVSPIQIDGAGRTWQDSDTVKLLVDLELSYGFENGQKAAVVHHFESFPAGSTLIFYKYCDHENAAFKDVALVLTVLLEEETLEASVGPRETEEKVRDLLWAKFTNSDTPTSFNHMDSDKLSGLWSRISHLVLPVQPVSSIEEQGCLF
Neurogenic locus notch homolog protein 3 (Homo sapiens), sequence (Q9UM47 whole entry, looked up): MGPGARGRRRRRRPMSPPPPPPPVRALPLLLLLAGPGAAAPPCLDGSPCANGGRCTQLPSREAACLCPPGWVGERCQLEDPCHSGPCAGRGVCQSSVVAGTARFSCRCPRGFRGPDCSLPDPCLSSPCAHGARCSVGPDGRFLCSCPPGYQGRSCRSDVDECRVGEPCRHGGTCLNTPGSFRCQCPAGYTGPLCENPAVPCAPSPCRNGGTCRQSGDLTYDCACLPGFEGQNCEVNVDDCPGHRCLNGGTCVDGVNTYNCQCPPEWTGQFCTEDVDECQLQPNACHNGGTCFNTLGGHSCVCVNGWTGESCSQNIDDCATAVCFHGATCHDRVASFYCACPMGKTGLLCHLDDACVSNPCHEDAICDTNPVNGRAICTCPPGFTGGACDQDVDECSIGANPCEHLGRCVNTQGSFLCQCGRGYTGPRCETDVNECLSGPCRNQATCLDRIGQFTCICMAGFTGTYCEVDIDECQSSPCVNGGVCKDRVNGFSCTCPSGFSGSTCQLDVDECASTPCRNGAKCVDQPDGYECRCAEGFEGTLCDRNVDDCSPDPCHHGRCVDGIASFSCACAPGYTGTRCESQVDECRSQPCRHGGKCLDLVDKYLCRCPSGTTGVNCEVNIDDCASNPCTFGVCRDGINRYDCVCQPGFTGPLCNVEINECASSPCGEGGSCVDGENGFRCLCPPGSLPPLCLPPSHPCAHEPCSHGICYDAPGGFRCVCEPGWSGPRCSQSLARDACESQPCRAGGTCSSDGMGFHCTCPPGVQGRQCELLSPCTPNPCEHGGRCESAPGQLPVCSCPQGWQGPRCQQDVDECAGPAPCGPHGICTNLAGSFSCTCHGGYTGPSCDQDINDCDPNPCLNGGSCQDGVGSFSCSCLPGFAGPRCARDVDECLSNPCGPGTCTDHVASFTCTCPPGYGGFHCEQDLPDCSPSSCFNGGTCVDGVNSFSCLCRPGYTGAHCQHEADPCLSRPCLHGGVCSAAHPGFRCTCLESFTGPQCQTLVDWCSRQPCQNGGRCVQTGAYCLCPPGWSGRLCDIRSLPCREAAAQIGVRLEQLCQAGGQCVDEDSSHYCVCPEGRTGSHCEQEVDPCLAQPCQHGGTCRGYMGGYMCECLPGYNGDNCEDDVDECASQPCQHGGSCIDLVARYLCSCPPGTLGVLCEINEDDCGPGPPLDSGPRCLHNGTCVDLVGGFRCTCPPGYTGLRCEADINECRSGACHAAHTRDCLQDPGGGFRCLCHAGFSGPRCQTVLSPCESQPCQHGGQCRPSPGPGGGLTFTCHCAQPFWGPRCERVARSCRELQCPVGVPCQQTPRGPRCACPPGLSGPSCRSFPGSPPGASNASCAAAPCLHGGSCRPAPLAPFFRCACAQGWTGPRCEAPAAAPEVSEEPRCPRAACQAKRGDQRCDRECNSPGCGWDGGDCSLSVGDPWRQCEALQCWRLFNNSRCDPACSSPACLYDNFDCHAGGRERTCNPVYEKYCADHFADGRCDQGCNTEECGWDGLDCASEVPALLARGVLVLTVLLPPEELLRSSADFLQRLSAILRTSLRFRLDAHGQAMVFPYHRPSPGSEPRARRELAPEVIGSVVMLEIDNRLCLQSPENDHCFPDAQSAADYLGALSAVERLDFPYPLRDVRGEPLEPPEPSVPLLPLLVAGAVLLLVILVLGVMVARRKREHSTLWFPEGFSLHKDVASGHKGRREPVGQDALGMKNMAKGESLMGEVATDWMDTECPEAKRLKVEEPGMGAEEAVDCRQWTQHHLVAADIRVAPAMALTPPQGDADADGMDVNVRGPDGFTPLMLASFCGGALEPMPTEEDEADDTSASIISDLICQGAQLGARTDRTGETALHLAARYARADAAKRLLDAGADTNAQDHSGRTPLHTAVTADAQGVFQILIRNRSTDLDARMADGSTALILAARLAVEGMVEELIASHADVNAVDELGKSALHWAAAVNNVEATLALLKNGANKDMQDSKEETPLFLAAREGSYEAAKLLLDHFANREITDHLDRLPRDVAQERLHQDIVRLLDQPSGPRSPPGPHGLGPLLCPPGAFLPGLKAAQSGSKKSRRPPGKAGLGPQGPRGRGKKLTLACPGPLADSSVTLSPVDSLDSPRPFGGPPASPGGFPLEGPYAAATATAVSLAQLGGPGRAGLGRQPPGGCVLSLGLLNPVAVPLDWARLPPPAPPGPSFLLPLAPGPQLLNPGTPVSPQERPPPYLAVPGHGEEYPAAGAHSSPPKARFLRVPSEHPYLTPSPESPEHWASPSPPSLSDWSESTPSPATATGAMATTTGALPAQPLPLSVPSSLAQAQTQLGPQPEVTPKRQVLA
Pro-neuregulin-1, membrane-bound isoform (Homo sapiens), sequence (Q02297 whole entry, looked up, the tested form may be a part, canonical isoform): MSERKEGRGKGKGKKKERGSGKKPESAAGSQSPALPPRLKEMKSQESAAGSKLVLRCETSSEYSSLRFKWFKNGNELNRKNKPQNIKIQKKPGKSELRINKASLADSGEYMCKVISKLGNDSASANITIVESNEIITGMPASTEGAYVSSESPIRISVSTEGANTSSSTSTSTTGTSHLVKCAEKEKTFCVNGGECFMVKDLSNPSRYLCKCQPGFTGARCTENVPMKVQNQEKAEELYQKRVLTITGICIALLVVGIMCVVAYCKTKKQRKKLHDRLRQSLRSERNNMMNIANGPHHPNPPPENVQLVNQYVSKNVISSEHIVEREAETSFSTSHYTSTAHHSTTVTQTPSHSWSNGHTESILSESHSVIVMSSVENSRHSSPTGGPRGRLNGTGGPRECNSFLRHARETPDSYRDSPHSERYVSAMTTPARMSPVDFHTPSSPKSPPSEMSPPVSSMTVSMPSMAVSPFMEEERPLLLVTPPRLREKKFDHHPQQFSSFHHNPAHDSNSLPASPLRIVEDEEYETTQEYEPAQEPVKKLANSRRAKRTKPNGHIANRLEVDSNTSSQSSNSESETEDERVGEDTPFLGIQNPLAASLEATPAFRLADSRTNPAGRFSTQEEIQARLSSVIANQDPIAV

Regarding `CC(C)(C)OC(=O)CC[C@]1(C(=O)N2CCOCC2)N=C(c2ccc(OCCCO)cc2)O[C@H]1c1ccccc1N=[N+]=[N-]`, the composite z-score in [1] was 0.594; in test [2], 0.838; in test [3], 0.0376; in test [4] it was 0.402; in test [5] it was 1.48; in test [6], 1.63. In addition, the composite z-score in [7] is 1.28; in test [9], 1.06; in test [10], 0.0515; in test [11] it was 1.28; in test [15], 3.25; in test [17] it was 0.124. For the same compound, the composite z-score in test [18] was 0.356; in test [19], 0.671; in test [20], 0.0552. Further, the z-score is 1.71 (inactive) in [8]; -0.54 (inactive) in [12]; -0.496 (inactive) in [13]; -0.531 (inactive) in [14]; 1.57 (inactive) in [16].

With `NC(=O)[C@@H]1[C@H]2C(=O)O[C@H](c3ccccc3)[C@H](c3ccccc3)N2[C@H](c2ccc(O)cc2)[C@@]12C(=O)Nc1ccccc12`, the composite z-score in test [1] was 0.241; in [2], -0.933; in test [3] it was -0.179; in test [4], 0.0547; in test [5] it was -0.985; in test [6], 2.01. Further, the composite z-score in test [7] is 0.476; in test [9], -0.114; in test [10], -0.314; in [11] it was 1.41; in test [15], 3.53; in [17], -0.107. Further, the values for the composite z-score in test [18], in test [19] and in [20] were -0.952, 0.118 and -0.289, respectively. For the same compound, the z-score in test [8] is 0.308 (inactive); in test [12], 0.0549 (inactive); in test [13] it was -1.41 (inactive); in [14], 0.386 (inactive); in test [16] it was 1.11 (inactive).

On to `COc1ccc(-c2cc3c(c(-c4ccc(Oc5ccccc5)cc4)n2)[Si](C(C)C)(C(C)C)OC3)cn1`, for which the composite z-score in test [1] was -0.264; in test [2], -0.65; in test [3], -0.163; in [4], 0.0106; in test [5] it was 0.358; in [6], -0.264. For the same compound, the composite z-score in test [7] was -0.502; in test [9] it was 0.406; in [10], -0.0994; in test [11], 0.483; in test [15], -0.166; in [17] it was -0.119. For the same compound, the composite z-score in test [18] was 0.503; in [19], 0.342; in [20] it was -0.26. The z-score is -0.211 (inactive) in test [8]; 1.32 (inactive) in [12]; 0.955 (inactive) in test [13]; 1.88 (inactive) in test [14]; -0.984 (inactive) in [16].

Regarding `CC(C)OC(=O)C=C1C[C@@H](c2ccccn2)O[C@@H](c2ccccn2)O1`, the composite z-score is -0.431 in test [1]; -0.121 in test [2]; -0.158 in test [3]; 0.0234 in [4]; -0.538 in test [5]; -0.13 in test [6]. Moreover, the composite z-score in test [7] is 1.27; in test [9], -0.171; in test [10], -0.112; in [11], 0.875; in test [15] it was 0.0473; in test [17], -0.224. The values for the composite z-score in [18], in test [19] and in [20] were 1.25, 0.0527 and 0.0494, respectively. Besides, the z-score in test [8] is 0.805 (inactive); in test [12], -0.0723 (inactive); in [13], 0.228 (inactive); in [14] it was -1.36 (inactive); in test [16], 0.0183 (inactive).

Consider `COCCCNC(=O)[C@]1(CCC(=O)OC(C)(C)C)N=C(c2ccc(OCCCO)cc2)O[C@@H]1c1ccccc1CN=[N+]=[N-]`, for which the composite z-score in [1] came out at 0.175; in test [2] it was 1.19; in test [3] it was 0.042; in [4], 1.27; in test [5], 0.96; in test [6], 0.732. Moreover, the composite z-score in test [7] came out at 1.41; in test [9], 0.728; in test [10], 0.107; in test [11], 1.54; in test [15], 2.92; in test [17], 0.0894. The composite z-score is 0.33 in test [18], 0.89 in test [19] and -0.0315 in test [20]. Also, the z-score was 4.82 (inactive) in test [8]; 0.15 (inactive) in [12]; 0.556 (inactive) in [13]; -0.78 (inactive) in test [14]; -0.613 (inactive) in [16].
